Experimental data: PMC7862700, “An all-to-all approach to the identification of sequence-specific readers for epigenetic DNA modifications on cytosine”

Experiments:
Assay in all cases: DAPPL (digital affinity profiling via proximity ligation, sequencing); 10 mM Tris-HCl pH 7.5, 50 mM NaCl, 1 mM DTT, 4% glycerol, room temperature, 30 min; GST-TFs on glutathione beads, 16-mer random dsDNA library, 0.1% formaldehyde crosslink after washing; high values mean tight binding
FEV = molecular target: T1, FEV (Homo sapiens, UniProt Q99581 1-238); details: protein: recombinant; tags: N-terminal GST; dsDNA, one strand shown
T1 sequence: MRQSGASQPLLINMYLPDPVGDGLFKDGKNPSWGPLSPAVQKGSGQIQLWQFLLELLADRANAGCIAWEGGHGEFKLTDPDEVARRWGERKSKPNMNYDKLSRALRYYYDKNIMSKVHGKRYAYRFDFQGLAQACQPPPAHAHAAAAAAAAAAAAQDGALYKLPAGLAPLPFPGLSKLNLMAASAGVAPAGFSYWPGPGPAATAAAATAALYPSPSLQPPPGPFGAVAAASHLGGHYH
In short: (§1)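 Pools of DNA-barcoded human transcription factors, expressed in yeast as GST fusions on glutathione beads and combined with a tag-only sample, were incubated with 200 nmole of a 16-mer random double-stranded DNA library. Incubation took 30 min at room temperature in Tris/NaCl/DTT/glycerol buffer and was followed by washing, 0.1% formaldehyde crosslinking, proximity ligation (BsaI/T4 ligase, 1 h, 37 °C), PCR amplification and sequencing on an Illumina NextSeq500. Binding signal is the ratio of a hexamer's read frequency for a factor to its frequency for the tag-only sample.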

ETV5 = ETV5 (Homo sapiens, UniProt P41161 1-510); details: protein: recombinant; tags: N-terminal GST; dsDNA, one strand shown
In short: as §1

HSF1 = HSF1 (Homo sapiens, UniProt Q00613 1-529); details: protein: recombinant; tags: N-terminal GST; chain copies: 3; dsDNA, one strand shown
In short: as §1

SPIC = molecular target: T2, SPIC (Homo sapiens, UniProt Q8N5J4 1-248); details: protein: recombinant; tags: N-terminal GST; dsDNA, one strand shown
T2 sequence: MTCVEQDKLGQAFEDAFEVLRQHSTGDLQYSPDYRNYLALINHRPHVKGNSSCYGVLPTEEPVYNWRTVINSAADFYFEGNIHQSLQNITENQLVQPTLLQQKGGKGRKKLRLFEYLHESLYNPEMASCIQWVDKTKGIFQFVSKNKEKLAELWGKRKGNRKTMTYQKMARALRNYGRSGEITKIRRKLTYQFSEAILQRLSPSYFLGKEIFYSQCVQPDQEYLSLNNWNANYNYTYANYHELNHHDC
In short: as §1

ELF4 = ELF4 (Homo sapiens, UniProt Q99607 1-663); details: protein: recombinant; tags: N-terminal GST; dsDNA, one strand shown
In short: as §1

ELK4 = molecular target: T3, ELK4 (Homo sapiens, UniProt P28324-2 1-405); details: protein: recombinant; tags: N-terminal GST; dsDNA, one strand shown
T3 sequence: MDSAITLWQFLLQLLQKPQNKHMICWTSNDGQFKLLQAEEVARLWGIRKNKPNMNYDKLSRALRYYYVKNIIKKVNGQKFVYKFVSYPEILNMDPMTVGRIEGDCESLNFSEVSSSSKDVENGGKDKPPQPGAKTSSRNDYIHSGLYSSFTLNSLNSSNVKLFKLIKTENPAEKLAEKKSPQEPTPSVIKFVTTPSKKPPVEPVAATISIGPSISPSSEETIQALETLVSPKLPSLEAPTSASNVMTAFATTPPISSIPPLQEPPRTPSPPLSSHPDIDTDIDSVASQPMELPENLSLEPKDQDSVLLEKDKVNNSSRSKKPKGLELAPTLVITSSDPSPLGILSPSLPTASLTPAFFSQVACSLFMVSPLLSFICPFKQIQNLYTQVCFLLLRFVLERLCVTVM
In short: as §1

ETV2 = molecular target: T4, ETV2 (Homo sapiens, UniProt O00321 1-342); details: protein: recombinant; tags: N-terminal GST; dsDNA, one strand shown
T4 sequence: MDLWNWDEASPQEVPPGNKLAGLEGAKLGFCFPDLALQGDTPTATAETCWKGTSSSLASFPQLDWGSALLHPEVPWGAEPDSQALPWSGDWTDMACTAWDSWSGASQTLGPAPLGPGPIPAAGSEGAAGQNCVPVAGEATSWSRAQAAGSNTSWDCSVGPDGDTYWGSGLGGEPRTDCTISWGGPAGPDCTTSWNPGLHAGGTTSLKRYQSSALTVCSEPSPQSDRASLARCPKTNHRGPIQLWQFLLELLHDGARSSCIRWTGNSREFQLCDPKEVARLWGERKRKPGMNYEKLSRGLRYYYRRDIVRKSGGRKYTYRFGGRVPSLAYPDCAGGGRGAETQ
In short: as §1

ELF3 = molecular target: T5, ELF3 (Homo sapiens, UniProt P78545 1-371); details: protein: recombinant; tags: N-terminal GST; dsDNA, one strand shown
T5 sequence: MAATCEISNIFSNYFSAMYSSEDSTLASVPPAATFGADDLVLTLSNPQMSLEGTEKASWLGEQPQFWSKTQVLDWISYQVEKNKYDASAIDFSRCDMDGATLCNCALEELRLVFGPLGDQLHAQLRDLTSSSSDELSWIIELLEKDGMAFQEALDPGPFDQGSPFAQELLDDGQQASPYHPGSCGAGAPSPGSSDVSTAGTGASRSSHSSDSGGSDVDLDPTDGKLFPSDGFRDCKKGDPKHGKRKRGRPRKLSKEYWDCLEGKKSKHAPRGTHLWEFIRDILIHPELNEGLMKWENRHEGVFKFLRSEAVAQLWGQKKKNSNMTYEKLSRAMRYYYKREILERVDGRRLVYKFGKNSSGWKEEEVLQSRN
In short: as §1

CRX = CRX (Homo sapiens, UniProt O43186 1-299); details: protein: recombinant; tags: N-terminal GST; dsDNA, one strand shown
In short: as §1

ETV1 = ETV1 (Homo sapiens, UniProt P50549 1-477); details: protein: recombinant; tags: N-terminal GST; dsDNA, one strand shown
In short: as §1

ERF = molecular target: T6, ERF (Homo sapiens, UniProt P50548 1-548); details: protein: recombinant; tags: N-terminal GST; dsDNA, one strand shown
T6 sequence: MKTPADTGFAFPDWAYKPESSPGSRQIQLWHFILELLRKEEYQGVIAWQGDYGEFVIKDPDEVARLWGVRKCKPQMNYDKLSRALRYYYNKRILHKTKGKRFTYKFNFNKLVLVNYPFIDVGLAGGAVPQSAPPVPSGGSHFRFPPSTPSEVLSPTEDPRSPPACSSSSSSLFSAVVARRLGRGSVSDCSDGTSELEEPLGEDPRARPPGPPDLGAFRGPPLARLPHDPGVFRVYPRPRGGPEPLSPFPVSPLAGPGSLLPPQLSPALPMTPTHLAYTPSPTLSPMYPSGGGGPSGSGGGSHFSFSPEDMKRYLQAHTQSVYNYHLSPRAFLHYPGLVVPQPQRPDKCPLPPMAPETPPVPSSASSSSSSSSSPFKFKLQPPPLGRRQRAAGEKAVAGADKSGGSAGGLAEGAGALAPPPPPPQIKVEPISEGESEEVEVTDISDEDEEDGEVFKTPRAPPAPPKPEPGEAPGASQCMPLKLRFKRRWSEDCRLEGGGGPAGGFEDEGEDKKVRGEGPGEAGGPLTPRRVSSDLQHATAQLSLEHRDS
In short: as §1

ETV3L = molecular target: T7, ETV3L (Homo sapiens, UniProt Q6ZN32 1-361); details: protein: recombinant; tags: N-terminal GST; dsDNA, one strand shown
T7 sequence: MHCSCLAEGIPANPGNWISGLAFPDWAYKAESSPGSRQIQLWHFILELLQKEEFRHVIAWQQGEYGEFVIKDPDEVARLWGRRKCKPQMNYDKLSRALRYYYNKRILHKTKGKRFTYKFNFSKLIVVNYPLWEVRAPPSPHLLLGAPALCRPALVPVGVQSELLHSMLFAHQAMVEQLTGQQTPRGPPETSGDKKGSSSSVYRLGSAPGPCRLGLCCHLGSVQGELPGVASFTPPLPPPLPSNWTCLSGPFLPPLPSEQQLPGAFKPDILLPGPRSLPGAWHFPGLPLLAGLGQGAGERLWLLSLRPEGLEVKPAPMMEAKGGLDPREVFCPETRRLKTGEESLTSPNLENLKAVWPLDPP
In short: as §1

ETS2 = molecular target: T8, ETS2 (Homo sapiens, UniProt P15036 1-469); details: protein: recombinant; tags: N-terminal GST; dsDNA, one strand shown
T8 sequence: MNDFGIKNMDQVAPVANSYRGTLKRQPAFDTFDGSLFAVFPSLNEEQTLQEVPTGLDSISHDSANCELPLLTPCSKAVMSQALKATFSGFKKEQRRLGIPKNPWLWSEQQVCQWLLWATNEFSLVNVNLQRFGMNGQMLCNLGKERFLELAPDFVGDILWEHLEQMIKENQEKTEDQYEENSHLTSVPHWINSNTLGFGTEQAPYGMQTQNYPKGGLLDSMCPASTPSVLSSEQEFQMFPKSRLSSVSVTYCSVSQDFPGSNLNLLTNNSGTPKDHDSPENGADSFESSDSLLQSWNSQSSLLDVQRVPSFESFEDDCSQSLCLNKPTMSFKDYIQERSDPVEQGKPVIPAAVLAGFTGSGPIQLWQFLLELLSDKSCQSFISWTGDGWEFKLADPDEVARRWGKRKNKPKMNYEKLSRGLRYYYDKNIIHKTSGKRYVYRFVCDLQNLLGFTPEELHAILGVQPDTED
In short: as §1

SPDEF = molecular target: T9, SPDEF (Homo sapiens, UniProt O95238 1-335); details: protein: recombinant; tags: N-terminal GST; dsDNA, one strand shown
T9 sequence: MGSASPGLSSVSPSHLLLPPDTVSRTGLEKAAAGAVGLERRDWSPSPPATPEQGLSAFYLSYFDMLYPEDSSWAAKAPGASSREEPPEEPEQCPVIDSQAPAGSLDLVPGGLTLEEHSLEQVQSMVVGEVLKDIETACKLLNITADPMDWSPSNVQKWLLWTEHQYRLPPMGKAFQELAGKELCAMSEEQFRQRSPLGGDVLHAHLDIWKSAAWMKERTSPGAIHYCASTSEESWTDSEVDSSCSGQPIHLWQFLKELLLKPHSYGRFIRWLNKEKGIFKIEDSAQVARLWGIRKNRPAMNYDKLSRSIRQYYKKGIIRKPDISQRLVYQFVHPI
In short: as §1

ETV7 = molecular target: T10, ETV7 (Homo sapiens, UniProt Q9Y603 1-341); details: protein: recombinant; tags: N-terminal GST; dsDNA, one strand shown
T10 sequence: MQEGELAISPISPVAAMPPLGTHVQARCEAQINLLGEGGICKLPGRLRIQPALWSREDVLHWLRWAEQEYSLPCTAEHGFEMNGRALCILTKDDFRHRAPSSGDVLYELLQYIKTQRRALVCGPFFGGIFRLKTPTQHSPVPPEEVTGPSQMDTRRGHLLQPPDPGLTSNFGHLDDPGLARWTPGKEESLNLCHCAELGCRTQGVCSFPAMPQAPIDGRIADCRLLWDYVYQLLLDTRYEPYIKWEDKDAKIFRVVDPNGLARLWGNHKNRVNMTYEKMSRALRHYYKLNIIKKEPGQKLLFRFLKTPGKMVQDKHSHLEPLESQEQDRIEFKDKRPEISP
In short: as §1

ELF5 = molecular target: T11, ELF5 (Homo sapiens, UniProt Q9UKW6-2 1-255); details: protein: recombinant; tags: N-terminal GST; dsDNA, one strand shown
T11 sequence: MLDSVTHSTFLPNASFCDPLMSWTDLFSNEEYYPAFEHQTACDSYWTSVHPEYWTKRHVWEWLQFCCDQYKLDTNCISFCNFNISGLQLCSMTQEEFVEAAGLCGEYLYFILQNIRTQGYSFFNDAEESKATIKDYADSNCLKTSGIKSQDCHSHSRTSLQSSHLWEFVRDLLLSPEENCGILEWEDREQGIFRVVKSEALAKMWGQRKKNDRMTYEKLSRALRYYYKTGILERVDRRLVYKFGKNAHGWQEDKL
In short: as §1

ETV3 = molecular target: T12, ETV3 (Homo sapiens, UniProt P41162-2 1-143); details: protein: recombinant; tags: N-terminal GST; dsDNA, one strand shown
T12 sequence: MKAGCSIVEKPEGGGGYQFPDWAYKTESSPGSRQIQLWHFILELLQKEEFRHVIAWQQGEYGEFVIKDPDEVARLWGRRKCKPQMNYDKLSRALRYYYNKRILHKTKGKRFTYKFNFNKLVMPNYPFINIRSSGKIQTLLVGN
In short: as §1

ETV6 = ETV6 (Homo sapiens, UniProt P41212 1-452); details: protein: recombinant; tags: N-terminal GST; dsDNA, one strand shown
In short: as §1

Chain of ELF4 (Q99607 whole entry): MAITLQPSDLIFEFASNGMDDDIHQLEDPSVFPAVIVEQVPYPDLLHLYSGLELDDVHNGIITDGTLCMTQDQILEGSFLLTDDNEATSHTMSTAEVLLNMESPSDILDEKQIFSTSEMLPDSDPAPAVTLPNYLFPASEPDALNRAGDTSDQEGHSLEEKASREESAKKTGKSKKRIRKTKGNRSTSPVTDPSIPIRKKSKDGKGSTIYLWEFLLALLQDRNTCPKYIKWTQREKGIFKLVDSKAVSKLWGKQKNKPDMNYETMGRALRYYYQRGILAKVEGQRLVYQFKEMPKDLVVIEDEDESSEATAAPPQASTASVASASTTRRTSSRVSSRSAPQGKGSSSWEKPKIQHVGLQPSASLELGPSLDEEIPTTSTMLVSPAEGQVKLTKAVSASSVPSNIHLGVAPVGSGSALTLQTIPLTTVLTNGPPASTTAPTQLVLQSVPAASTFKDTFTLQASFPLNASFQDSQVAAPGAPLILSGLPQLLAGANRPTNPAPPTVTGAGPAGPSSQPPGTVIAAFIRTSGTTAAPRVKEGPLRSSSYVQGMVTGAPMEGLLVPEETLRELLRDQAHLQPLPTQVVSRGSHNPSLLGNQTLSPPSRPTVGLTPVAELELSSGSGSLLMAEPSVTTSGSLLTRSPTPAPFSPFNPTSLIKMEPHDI
Chain of CRX (O43186 whole entry): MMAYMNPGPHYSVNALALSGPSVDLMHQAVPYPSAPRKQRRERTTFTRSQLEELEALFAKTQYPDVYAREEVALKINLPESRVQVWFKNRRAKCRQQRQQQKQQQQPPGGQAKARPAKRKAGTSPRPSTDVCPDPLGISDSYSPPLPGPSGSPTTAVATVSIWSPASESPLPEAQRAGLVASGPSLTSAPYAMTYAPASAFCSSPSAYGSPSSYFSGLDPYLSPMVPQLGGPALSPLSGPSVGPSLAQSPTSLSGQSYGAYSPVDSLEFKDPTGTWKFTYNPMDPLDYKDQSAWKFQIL
Chain of HSF1 (Q00613 whole entry): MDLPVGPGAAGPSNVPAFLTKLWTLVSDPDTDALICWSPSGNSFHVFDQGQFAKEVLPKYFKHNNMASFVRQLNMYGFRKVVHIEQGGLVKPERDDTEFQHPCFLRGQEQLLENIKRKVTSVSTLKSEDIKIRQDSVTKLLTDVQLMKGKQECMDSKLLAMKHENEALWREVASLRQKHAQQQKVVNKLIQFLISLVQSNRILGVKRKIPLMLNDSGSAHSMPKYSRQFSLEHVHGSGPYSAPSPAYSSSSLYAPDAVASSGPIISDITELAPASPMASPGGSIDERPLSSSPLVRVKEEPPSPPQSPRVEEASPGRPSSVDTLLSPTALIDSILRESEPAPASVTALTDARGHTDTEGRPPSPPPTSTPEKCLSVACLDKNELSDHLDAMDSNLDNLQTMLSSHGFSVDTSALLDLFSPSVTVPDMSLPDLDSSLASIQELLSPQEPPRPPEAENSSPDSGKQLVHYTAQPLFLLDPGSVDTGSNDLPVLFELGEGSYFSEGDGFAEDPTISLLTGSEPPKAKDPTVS
Chain of ETV6 (P41212 whole entry): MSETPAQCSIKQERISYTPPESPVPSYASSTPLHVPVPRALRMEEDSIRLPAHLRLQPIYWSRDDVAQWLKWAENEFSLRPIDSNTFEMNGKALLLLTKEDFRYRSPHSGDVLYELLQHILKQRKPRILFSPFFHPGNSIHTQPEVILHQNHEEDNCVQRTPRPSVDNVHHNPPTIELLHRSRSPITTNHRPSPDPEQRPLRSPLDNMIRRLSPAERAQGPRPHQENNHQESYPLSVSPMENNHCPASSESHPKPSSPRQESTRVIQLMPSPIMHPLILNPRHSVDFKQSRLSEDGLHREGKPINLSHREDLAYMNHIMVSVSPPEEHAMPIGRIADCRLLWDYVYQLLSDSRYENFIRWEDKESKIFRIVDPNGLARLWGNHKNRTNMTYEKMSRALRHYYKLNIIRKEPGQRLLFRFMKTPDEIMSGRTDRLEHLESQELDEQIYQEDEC
Chain of ETV5 (P41161 whole entry): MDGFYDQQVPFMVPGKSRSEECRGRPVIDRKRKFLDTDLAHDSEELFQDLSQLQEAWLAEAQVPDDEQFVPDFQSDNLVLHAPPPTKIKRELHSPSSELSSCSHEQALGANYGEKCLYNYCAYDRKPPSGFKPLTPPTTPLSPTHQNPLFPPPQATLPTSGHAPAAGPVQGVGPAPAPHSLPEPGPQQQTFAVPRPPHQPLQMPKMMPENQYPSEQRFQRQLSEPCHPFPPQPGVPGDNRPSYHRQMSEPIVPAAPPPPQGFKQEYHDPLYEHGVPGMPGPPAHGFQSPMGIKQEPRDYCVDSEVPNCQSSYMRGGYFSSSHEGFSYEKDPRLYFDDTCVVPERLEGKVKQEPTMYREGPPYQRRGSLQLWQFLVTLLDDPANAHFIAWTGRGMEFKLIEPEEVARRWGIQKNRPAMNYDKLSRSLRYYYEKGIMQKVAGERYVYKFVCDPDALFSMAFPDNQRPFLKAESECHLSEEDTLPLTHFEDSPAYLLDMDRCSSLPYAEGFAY
Chain of ETV1 (P50549 whole entry): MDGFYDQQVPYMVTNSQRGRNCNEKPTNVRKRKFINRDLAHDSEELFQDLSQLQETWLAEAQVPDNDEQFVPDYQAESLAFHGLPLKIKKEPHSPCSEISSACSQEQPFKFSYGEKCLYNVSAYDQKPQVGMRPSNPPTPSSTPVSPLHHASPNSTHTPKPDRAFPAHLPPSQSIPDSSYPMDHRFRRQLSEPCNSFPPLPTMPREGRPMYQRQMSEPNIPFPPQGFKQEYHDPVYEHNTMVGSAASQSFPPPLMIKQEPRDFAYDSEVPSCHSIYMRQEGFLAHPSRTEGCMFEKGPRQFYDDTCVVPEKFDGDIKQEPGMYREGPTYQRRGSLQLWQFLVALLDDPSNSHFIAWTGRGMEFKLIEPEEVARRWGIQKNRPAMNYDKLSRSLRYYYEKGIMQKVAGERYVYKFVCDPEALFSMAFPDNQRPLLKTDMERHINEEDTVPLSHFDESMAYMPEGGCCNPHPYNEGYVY

AGTATT
binding signal (FEV): 1.14 fold enrichment (6-mer frequency, TF over GST control)
binding signal (ETV5): 1.2 fold enrichment (6-mer frequency, TF over GST control)
binding signal (HSF1): 1.35 fold enrichment (6-mer frequency, TF over GST control)
binding signal (SPIC): 1.22 fold enrichment (6-mer frequency, TF over GST control)
binding signal (ELF4): 1.16 fold enrichment (6-mer frequency, TF over GST control)
binding signal (ELK4): 1.17 fold enrichment (6-mer frequency, TF over GST control)
binding signal (ETV2): 1.07 fold enrichment (6-mer frequency, TF over GST control)
binding signal (ELF3): 1.17 fold enrichment (6-mer frequency, TF over GST control)
binding signal (CRX): 1.57 fold enrichment (6-mer frequency, TF over GST control)
binding signal (ETV1): 1.19 fold enrichment (6-mer frequency, TF over GST control)
binding signal (ERF): 1.3 fold enrichment (6-mer frequency, TF over GST control)
binding signal (ETV3L): 1.22 fold enrichment (6-mer frequency, TF over GST control)
binding signal (ETS2): 1.17 fold enrichment (6-mer frequency, TF over GST control)
binding signal (SPDEF): 1.05 fold enrichment (6-mer frequency, TF over GST control)
binding signal (ETV7): 1.3 fold enrichment (6-mer frequency, TF over GST control)
binding signal (ELF5): 1.27 fold enrichment (6-mer frequency, TF over GST control)
binding signal (ETV3): 1.19 fold enrichment (6-mer frequency, TF over GST control)
binding signal (ETV6): 1.32 fold enrichment (6-mer frequency, TF over GST control)
